The text below walks through data of PubChem BioAssay (Tox21).

Experiment [1] in a line: qHTS assay to identify small molecule antagonists of the estrogen receptor alpha (ER-alpha) signaling pathway using the BG1 cell line in the presence of 0.1 nM 17-beta-estradiol - cell viability counter screen (AID 1259241). Also: nearly all actives have a fitted effect of over 40% in size. The method, boiled down:
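VM7Luc4E2 cells (endogenous full-length ER-alpha, 4xERE-luciferase), cultured 5 days in charcoal-stripped serum, exposed to compounds with 0.1 nM 17beta-estradiol (final) for 22 hr at 37C. Viability read in same wells as live-cell protease fluorescence after 30 min.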
In general terms: In qHTS, concentration-response curves come from the screen itself.

Experiment [2] in a line: qHTS assay to identify small molecule antagonists of the androgen receptor (AR) signaling pathway using the MDA cell line in the presence of 0.5 nM R1881 - cell viability counter screen (AID 1259242). Also: nearly all actives have a fitted effect of over 45% in size. Also: potency is read from the fitted curve at half-maximal effect. The method, boiled down:
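R1881 at 0.5 nM final stimulated MDA-kb2 cells during 16 hr compound treatment at 37C. Cytotoxicity read: CellTiter-Fluor fluorescence after 30 min.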

Experiment [3] deals with Estrogen receptor (Homo sapiens) (UniProt P03372). The experiment is described as follows: qHTS assay to identify small molecule antagonists of the estrogen receptor alpha (ER-alpha) signaling pathway using the BG1 cell line in the presence of 0.1 nM 17-beta-estradiol (AID 1259244). Also: nearly all actives have a fitted effect of over 50% in size. The gist of the method: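 VM7Luc4E2; 4xERE-luciferase; 0.1 nM E2 final; 22 h co-incubation, 37C; ONE-Glo luminescence after 30 min at room temperature.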
Estrogen receptor (Homo sapiens), sequence (P03372 whole entry, looked up): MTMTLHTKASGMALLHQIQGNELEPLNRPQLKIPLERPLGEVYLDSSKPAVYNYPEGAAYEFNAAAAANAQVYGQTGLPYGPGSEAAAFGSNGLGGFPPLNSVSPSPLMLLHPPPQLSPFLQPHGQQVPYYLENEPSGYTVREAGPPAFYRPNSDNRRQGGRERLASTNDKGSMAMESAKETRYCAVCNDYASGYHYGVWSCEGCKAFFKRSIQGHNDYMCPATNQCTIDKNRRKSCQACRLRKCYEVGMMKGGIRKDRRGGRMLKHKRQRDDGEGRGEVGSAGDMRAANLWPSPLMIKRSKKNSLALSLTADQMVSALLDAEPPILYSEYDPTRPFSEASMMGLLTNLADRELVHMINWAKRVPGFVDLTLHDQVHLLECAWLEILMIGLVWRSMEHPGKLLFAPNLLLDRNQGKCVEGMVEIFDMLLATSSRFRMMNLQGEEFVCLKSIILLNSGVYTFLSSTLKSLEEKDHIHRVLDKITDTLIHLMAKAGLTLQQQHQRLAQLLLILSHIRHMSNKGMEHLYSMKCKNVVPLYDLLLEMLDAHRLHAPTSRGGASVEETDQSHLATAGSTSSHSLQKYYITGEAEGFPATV

A short description of experiment [4]: qHTS assay to identify small molecule HDAC inhibitors (AID 1259364). Also: potency is read from the fitted curve at half-maximal effect.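 Also: wild-type HCT-116 cells with endogenous class I/II HDAC activity; nearly all actives have a fitted effect of over 45% in size.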 The method, boiled down:
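Relative class I and II HDAC activity is taken from the luminogenic signal in HCT-116 cells, with compound exposure 2 hr and reagent development 30 min at room temperature.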

The nature of experiment [5]: qHTS assay to identify small molecule agonists of the sonic hedgehog signaling (Shh) pathway - cell viability counter screen (AID 1259366). Also: nearly all actives have a fitted effect of over 50% in size. Also: potency is read from the fitted curve at half-maximal effect. The method, boiled down: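 NIH/3T3-derived Gli1-Luc reporter cells, 2,000 per well, received compound after 4 h and were treated about 23 h at 37C. Viability measured in the same wells by CellTiter-Fluor fluorescence after 1 h.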

A short description of experiment [6]: qHTS assay to identify small molecule antagonists of the sonic hedgehog signaling (Shh) pathway - cell viability counter screen (AID 1259367). Also: nearly all actives have a fitted effect of over 55% in size. Also: potency is read from the fitted curve at half-maximal effect. The gist of the method:
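After a 4 hr settling period, 3T3 Gli1-Luc cells were treated with DMSO-dissolved chemicals and conditioned medium, kept 24 hr at 37C in 5% CO2, and assayed for viability by CellTiter-Fluor fluorescence following 1 hr reagent incubation.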

A short description of experiment [7]: qHTS assay to identify small molecule agonists of the sonic hedgehog signaling (Shh) pathway (AID 1259368; calls by dose curve;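 also: NIH/3T3-derived 3T3Gli1-Luc cells carrying a stable Gli1-driven firefly luciferase reporter; series mostly up to about 92 µM; nearly all actives have a fitted effect of over 15% in size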). The method, boiled down: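 Mouse fibroblast (NIH/3T3) reporter cells with stably integrated Gli1-Luc were treated 24 hr with compound; firefly luciferase luminescence served as the read-out.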
Experiment [8] can be described thus: qHTS assay to identify small molecule antagonists of the sonic hedgehog signaling (Shh) pathway (AID 1259369; calls by dose curve; also: nearly all actives have a fitted effect of over 45% in size; also: potency is read from the fitted curve at half-maximal effect). The method, boiled down:
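Conditioned medium drives Shh signalling in 3T3Gli1-Luc cells; compounds in DMSO co-applied, 24hr at 37 C, then luciferase luminescence.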

Experiment [9] is described as follows: qHTS assay to identify small molecule agonists of the androgen receptor (AR) signaling pathway in the presence of an antagonist - cell viability counter screen (AID 1259379).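 Also: MDA-kb2 human breast cancer cells carrying an MMTV luciferase reporter; series mostly up to about 92 µM; nearly all actives have a fitted effect of over 25% in size.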 The gist of the method:
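A CellTiter-Fluor read-out measured viability of MDA-kb2 reporter cells (MMTV promoter with AR and GR response elements). Treatment: nilutamide 3.0uM final with compounds at 15 concentrations, 16 hr, 37C, 0% CO2.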

Experiment [10] can be described thus: qHTS assay to identify small molecule agonists of the estrogen receptor beta (ER-beta) signaling pathway - cell viability counter screen (AID 1259380). Also: nearly all actives have a fitted effect of over 30% in size. Also: potency is read from the fitted curve at half-maximal effect. The gist of the method:
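Cells used were ER-beta-UAS-bla HEK293T in medium with 2% charcoal-stripped FBS. They were treated for 16 hr at 37C. Viability came from CellTiter-Glo luminescence.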

The target of experiment [11] is Estrogen receptor (Homo sapiens) (UniProt P03372). The experiment is described as follows: qHTS assay to identify small molecule agonists of the estrogen receptor alpha (ER-alpha) signaling pathway in the presence of an antagonist (AID 1259383; calls by dose curve; also: top concentration of the series differs between compounds; nearly all actives have a fitted effect of over 15% in size). The gist of the method: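 Using VM7Luc4E2 cells seeded 24hr before treatment, antagonist ICI-182,780 (10.0nM final) was added, followed by compounds at 15 concentrations. Plates incubated 22hr; ONE-Glo luminescence quantified reporter activity.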

Experiment [12] can be described thus: qHTS assay to identify small molecule agonists or antagonists of the thyroid stimulating hormone receptor (TSHR) signaling pathway - wild type cell line counter screen (AID 1259384; calls by dose curve). The method, boiled down: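 Wild-type HEK293 cells were plated 18 h at 37 C/5% CO2, pin-dosed with compound plus Ro20-1724 medium, held 30 min at room temperature, then given cAMP-d2 and anti-cAMP-cryptate; fluorescence was read after 1 h. Fifteen concentrations, triplicate.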

Experiment [13] addresses Thyrotropin receptor (Homo sapiens) (UniProt P16473). The experiment is described as follows: qHTS assay to identify small molecule antagonists of the thyroid stimulating hormone receptor (TSHR) signaling pathway (AID 1259385; calls by dose curve; also: nearly all actives have a fitted effect of over 20% in size). The gist of the method: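 TSHR-HEK293 cells were plated and held 18 h at 37C/5% CO2, then given compound plus Ro20-1724 and stimulated with TSH at 1.5 ng/mL final. After 30 min at room temperature, cAMP was detected with cAMP-d2/anti-cAMP-cryptate (1 h) by fluorescence.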

The nature of experiment [14]: qHTS assay to identify small molecule antagonists of the estrogen receptor beta (ER-beta) signaling pathway - cell viability counter screen (AID 1259382). Also: nearly all actives have a fitted effect of over 55% in size. Also: potency is read from the fitted curve at half-maximal effect. The method, boiled down:
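Agonist-stimulated (1nM E2) ER-beta-UAS-bla HEK293T cells are incubated with library compounds for 16 hr at 37C. Cell viability is then assessed in the reporter-assay wells by adding CellTiter-Glo and reading luminescence after 30 min.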

Experiment [15] is described as follows: qHTS assay to identify small molecule phospholipidosis (PLD) inducers (AID 1259344; active = well fitted curve in the direction sought with a large enough effect; an effect the other way counts as inactive or inconclusive). The method, boiled down: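 HepG2 cells grown on collagen I take up LipidTOX Red while exposed to compound for 24 h; after fixation they are imaged at 20x and pit metrics are extracted.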
Experiment [16] deals with Estrogen receptor beta (Homo sapiens) (UniProt Q92731). The experiment is described as follows: qHTS assay to identify small molecule agonists of the estrogen receptor beta (ER-beta) signaling pathway (AID 1259377; active = well fitted activation curve with a large enough effect in the signal ratio in the repeat runs, not every such curve was filed as active; the % refers to the signal ratio). The method, boiled down: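 ER-beta-UAS-bla HEK293T cells in medium with 2% charcoal-stripped FBS were exposed to compounds for 16 h at 37C. Beta-lactamase reporter activity was read as fluorescence after 2 h with LiveBLAzer B/G FRET substrate at room temperature.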
Estrogen receptor beta (Homo sapiens), sequence (Q92731 whole entry, looked up): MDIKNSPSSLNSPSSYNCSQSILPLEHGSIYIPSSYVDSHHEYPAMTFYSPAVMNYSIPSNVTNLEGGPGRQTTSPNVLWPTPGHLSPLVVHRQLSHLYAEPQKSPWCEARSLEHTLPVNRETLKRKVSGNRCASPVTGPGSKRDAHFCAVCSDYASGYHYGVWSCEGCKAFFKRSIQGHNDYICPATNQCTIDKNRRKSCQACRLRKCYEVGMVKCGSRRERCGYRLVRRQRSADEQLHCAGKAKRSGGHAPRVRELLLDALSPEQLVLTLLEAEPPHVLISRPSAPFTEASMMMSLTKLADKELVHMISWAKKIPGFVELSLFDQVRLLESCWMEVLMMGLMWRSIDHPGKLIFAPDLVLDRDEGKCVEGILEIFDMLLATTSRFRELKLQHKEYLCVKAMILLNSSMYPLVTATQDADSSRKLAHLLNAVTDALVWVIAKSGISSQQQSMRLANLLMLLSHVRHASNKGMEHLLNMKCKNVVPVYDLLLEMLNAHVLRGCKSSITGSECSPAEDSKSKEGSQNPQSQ

A short description of experiment [17]: qHTS assay to identify small molecule HDAC inhibitors - cell viability counter screen (AID 1259365). Also: nearly all actives have a fitted effect of over 50% in size. Also: potency is read from the fitted curve at half-maximal effect. The gist of the method:
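Wild-type HCT-116 cells, 1,500/well, cultured overnight, then compound-treated 2 h at 37 C. Viability measured as ATP luminescence with CellTiter-Glo after 30 min at room temperature.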

For experiment [18], the target named is Androgen receptor (Homo sapiens) (UniProt P10275). Kind of experiment: qHTS assay to identify small molecule agonists of the androgen receptor (AR) signaling pathway in the presence of an antagonist (AID 1259381; calls by dose curve; also: nearly all actives have a fitted effect of over 15% in size). The gist of the method: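 Using human MDA-kb2 cells with an MMTV promoter–luciferase construct (AR and GR response elements), agonist activity is scored under 3.0uM nilutamide (final) co-treatment; 16hr incubation, 37C, luminescence readout via ONE-Glo.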
Androgen receptor (Homo sapiens), sequence (P10275 whole entry, looked up): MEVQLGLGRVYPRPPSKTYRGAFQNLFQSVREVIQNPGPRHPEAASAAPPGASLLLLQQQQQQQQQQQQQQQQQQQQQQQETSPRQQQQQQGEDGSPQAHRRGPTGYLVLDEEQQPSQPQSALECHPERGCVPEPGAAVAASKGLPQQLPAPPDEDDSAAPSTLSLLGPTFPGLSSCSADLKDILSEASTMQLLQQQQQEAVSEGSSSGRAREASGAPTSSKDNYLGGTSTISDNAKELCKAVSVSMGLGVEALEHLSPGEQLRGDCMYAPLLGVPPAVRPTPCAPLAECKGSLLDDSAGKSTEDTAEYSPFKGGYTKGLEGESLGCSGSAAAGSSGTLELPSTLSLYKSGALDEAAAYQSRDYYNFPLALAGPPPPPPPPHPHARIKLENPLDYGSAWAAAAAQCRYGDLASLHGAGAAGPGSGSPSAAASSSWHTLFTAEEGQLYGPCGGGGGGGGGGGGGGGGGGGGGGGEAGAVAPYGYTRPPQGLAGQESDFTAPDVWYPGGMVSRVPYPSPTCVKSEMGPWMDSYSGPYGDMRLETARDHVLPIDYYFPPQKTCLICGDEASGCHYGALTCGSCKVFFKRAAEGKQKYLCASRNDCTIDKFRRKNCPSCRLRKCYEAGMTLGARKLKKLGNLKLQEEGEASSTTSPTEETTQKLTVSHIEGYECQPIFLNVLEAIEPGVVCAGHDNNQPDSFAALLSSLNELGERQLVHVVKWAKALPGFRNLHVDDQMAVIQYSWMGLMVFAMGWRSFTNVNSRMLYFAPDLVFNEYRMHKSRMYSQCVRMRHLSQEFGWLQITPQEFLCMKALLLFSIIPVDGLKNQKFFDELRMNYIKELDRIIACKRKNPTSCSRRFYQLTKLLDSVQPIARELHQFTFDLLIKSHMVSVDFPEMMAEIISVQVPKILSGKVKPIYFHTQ

In experiment [19] the target is Estrogen receptor beta (Homo sapiens) (UniProt Q92731). Kind of experiment: qHTS assay to identify small molecule antagonists of the estrogen receptor beta (ER-beta) signaling pathway (AID 1259378; active = well fitted inhibition curve with a large enough effect in the signal ratio in the repeat runs, not every such curve was filed as active; the % refers to the signal ratio). The method, boiled down:
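ER-beta-UAS-bla HEK293T (GripTite) cells in 2% charcoal-stripped FBS medium were preincubated 6 hr at 37C, dosed with compound, then stimulated with 1 nM E2 (final) for 16 hr; beta-lactamase reporter read by B/G FRET fluorescence after 2 hr substrate loading.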

The structures appear in SMILES notation. Values joined by “and” are separate entries in the source; they are usually repeats but may differ in a detail not shown here. Identical values can stand only once. Inconclusive results are not listed. A structure can be active in one record and inactive in another. Active and inactive are the calls of the source. Unless noted, calls follow the shape of the dose curve; as a rule, active = well fitted curve in the direction sought with a large enough effect in the repeat runs; inconclusive = weak or mixed curves; inactive = no such curve, though single readings can be large; an effect the other way counts as inactive or inconclusive.
% is scaled to controls: 0 for no effect and ±100 for the full control effect.

Thyrotropin receptor (Homo sapiens), sequence (P16473 whole entry, looked up): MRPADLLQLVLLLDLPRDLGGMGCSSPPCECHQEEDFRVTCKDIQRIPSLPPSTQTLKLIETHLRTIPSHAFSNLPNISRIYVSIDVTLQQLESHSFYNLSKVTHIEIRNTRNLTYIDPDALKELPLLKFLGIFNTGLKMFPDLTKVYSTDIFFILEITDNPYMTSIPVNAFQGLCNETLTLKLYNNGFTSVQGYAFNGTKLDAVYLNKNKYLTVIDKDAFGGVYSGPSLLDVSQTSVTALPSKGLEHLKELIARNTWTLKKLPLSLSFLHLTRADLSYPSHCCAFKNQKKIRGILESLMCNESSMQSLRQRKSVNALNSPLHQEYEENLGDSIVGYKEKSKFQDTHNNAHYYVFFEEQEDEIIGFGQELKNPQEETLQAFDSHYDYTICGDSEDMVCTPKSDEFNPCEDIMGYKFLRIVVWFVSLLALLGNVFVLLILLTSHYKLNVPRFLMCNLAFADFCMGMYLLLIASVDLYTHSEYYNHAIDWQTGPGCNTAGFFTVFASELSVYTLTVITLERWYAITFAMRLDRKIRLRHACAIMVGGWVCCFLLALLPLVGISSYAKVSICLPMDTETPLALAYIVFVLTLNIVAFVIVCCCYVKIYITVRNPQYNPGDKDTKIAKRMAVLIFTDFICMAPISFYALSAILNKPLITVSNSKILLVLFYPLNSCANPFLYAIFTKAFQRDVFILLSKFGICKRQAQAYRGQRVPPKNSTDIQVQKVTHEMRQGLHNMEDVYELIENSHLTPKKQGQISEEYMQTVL

Regarding `C=CCOCC1CO1` (stereo not given), the Potency entry in experiment [1], in experiment [2], in experiment [3], in [4], in experiment [5] and in [6] was “inactive” each time. Also, the Potency result in experiment [7], in [8], in [9], in experiment [10], in [11] and in experiment [13] was “inactive” in each case. In addition, the call in [12] was inactive.
For `O=C(Cc1ccccc1)c1ccccc1`, the Potency entry in experiment [1], in experiment [2], in experiment [3], in [5], in experiment [6] and in experiment [7] was “inactive” each time. Besides, the Potency entry in [8], in experiment [9], in experiment [10], in experiment [14], in [11] and in experiment [13] was “inactive” each time. Moreover, the Potency in experiment [4] was 27.3 µM (active). In experiment [12], the call was inactive.
As to `C[C@@H]1C[C@@H]([C@H](O)CC2CC(=O)NC(=O)C2)C(=O)[C@@H](C)C1`, the Potency result in [1], in [2], in experiment [4], in experiment [7], in experiment [16] and in experiment [9] was “inactive” throughout. Moreover, the Potency result in [13] was “inactive”. For the same molecule, the PLD induction in experiment [15] was 2.68% [at 7.66 µM] (inactive). Moreover, the Potency in experiment [5] was 2.16 µM (active); in experiment [6], 136 nM (active) and 969 nM (active); in [8] it was 12.1 nM (active) and 48.6 nM (active) and 150 nM (active). Moreover, in [12], the call was inactive.
Turning to `CC(C)(C)CC(C)(C)c1ccc(O)cc1`, the Potency result in experiment [1], in [2], in experiment [4], in experiment [9], in experiment [18] and in experiment [13] was “inactive” in each case. In addition, the result in experiment [15] and in experiment [12] was inactive. In addition, the Potency in [17] is 61.1 µM (active) and inactive; in experiment [5], 48.6 µM (active) and inactive; in experiment [8] it was 15.4 µM (active); in [10] it was 30.6 µM (active) and 33.5 µM (active); in experiment [14], 57.7 µM (active) and 33.5 µM (active).
On to `C=CC(C)(CCC=C(C)C)OC(=O)c1ccccc1N` (stereo not given), for which the Potency entry in [1], in experiment [2], in [4], in [17], in [5] and in experiment [6] was “inactive” throughout. Moreover, the Potency result in experiment [7], in experiment [8], in experiment [9], in [10], in [14] and in experiment [13] was “inactive” in each case. The call in [12] was inactive.
In the case of `Nc1ccccc1C(=O)OCCc1ccccc1`, the Potency result in experiment [1], in [2], in experiment [17], in experiment [5], in [6] and in experiment [8] was “inactive” each time. Moreover, the Potency entry in experiment [9] and in experiment [13] was “inactive” each time. Also, the Potency is 9.73 µM (active) and 3.86 µM (active) in [4]; 9.73 µM (active) and 7.7 µM (active) in experiment [10]. Besides, the result in experiment [12] was inactive.
With `COc1ccc(C(=O)c2c(C)n(CCN3CCOCC3)c3ccccc23)cc1`, the Potency entry in [1], in experiment [2], in experiment [4], in [17], in [7] and in experiment [8] was “inactive” each time. Also, the Potency entry in [19], in [9], in [10] and in experiment [14] was “inactive” in each case. In experiment [15], the molecule was classed as inactive.
For `N#CC1(N=NC2(C#N)CCCCC2)CCCCC1`, the Potency result in [1], in experiment [2], in experiment [4], in experiment [17], in experiment [5] and in [6] was “inactive” throughout. Besides, the Potency entry in experiment [9], in experiment [10] and in experiment [13] was “inactive” each time. Besides, in experiment [8], the Potency was 21.7 µM (active). Moreover, the result in experiment [12] was inactive.
As for `CCCCCl`, the Potency result in experiment [1], in experiment [2], in experiment [4], in experiment [17], in experiment [5] and in [6] was “inactive” throughout. The Potency result in experiment [8], in [9], in [10], in experiment [14] and in experiment [13] was “inactive” throughout. Further, the result in [15] and in experiment [12] was inactive.
Turning to `Clc1ccc(Cl)c(Cl)c1`, the Potency entry in experiment [1], in experiment [2], in [4], in [17], in experiment [5] and in experiment [6] was “inactive” in each case. Further, the Potency result in [7], in experiment [8], in [19], in experiment [9], in experiment [10] and in experiment [14] was “inactive” throughout. Also, in experiment [13], the Potency entry was “inactive”. In addition, the molecule was classed as inactive in experiment [12].
In the case of `Cc1ccc(N)c(C)c1`, the Potency entry in experiment [1], in experiment [2], in [4], in experiment [17], in experiment [5] and in [6] was “inactive” each time. Moreover, the Potency entry in experiment [7], in [8], in [16], in experiment [19], in [9] and in experiment [10] was “inactive” each time. Moreover, the Potency result in [14] was “inactive”.
As for `CCOC(=O)C1OC1(C)c1ccccc1` (stereo not given), the Potency result in experiment [1], in [2], in experiment [4], in experiment [5], in experiment [6] and in [7] was “inactive” each time. The Potency entry in experiment [8], in experiment [16], in [19], in experiment [9], in experiment [10] and in experiment [14] was “inactive” each time. Moreover, in experiment [13], the Potency entry was “inactive”. The molecule was classed as inactive in experiment [12].
Regarding `CCC(C)(C)c1ccc(O)c(C(C)(C)CC)c1`, the Potency entry in experiment [1], in experiment [3], in experiment [4], in experiment [5], in experiment [6] and in experiment [7] was “inactive” throughout. The Potency result in [8], in experiment [11] and in [13] was “inactive” throughout. Besides, the Potency in experiment [2] was 67.8 µM (active); in experiment [10], 21.4 µM (active) and 24.3 µM (active); in experiment [14] it was 53.9 µM (active) and 30.6 µM (active). In experiment [12], the molecule was classed as inactive.
